Laboratory results published in PubChem BioAssay (NCI).
The panel holds about 79,000 compounds, 15% with a hit somewhere; the sample as a whole holds those more often. Values without a mark were called inactive. Activity calls are given as the source filed them. No stated cut-off is given here; in the data, active means growth inhibition above about 70%; inactive means the rest.

Key:
[1] = NCI Yeast Anticancer Drug Screen. Data for the rad50 strain (AID 155);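 further: 0% = growth of vehicle-only cultures of the same strain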; settings: S. cerevisiae rad50 strain growth inhibition, stronger effect = higher value
In short: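 DNA repair mutant yeast, compound exposure, growth read-out; inhibition is taken relative to vehicle.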

[2] = NCI Yeast Anticancer Drug Screen. Data for the mec2-1 strain (AID 157); settings: S. cerevisiae mec2-1 strain, stronger effect = higher value
In short: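 Test agents were screened against the mec2-1 yeast strain, with defined DNA repair or cell cycle alteration. Growth was scored as inhibition against vehicle-only controls.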

[3] = NCI Yeast Anticancer Drug Screen. Data for the sgs1 mgt1 strain (AID 161);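 further: 0% = growth of cultures given vehicle only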; settings: S. cerevisiae sgs1 mgt1 strain, stronger effect = higher value
In short: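 Test agents were incubated with a DNA-repair-mutant yeast strain. Growth was then read and compared against vehicle-treated controls.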

[4] = NCI Yeast Anticancer Drug Screen. Data for the cln2 rad14 strain (AID 165);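 further: 0% = growth equal to vehicle treated cultures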; settings: S. cerevisiae cln2 rad14 strain, stronger effect = higher value
In short: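 Growth of compound-exposed yeast (cln2 rad14 genotype) measured and expressed as inhibition relative to vehicle.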

[5] = NCI Yeast Anticancer Drug Screen. Data for the bub3 strain (AID 167); settings: S. cerevisiae bub3 mutant strain, stronger effect = higher value
In short: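 In this screen, a yeast mutant lacking normal mitotic checkpoint function is challenged with compound. Relative growth versus vehicle gives the inhibition value.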

[6] = NCI Yeast Anticancer Drug Screen. Data for the mlh1 rad18 strain (AID 175); settings: S. cerevisiae mlh1 rad18 strain growth inhibition, stronger effect = higher value
In short: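 In this whole-cell yeast screen, a strain with altered DNA damage repair is challenged with compound, and its growth is measured against matched vehicle-treated controls.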

[7] = at 5.0 µM (retest, dose inferred, filed as 0.5)
[8] = at 50.0 µM (retest, dose inferred, filed as 5.0)

| Structure (SMILES) | growth inhibition [1, 7] | growth inhibition [1, 8] | growth inhibition ([1]; at 50.0 µM) | growth inhibition [2, 7] | growth inhibition [2, 8] | growth inhibition ([2]; at 50.0 µM) | growth inhibition [3, 7] | growth inhibition [3, 8] | growth inhibition ([3]; at 50.0 µM) | growth inhibition [4, 7] | growth inhibition [4, 8] | growth inhibition ([4]; at 50.0 µM) | growth inhibition [5, 7] | growth inhibition [5, 8] | growth inhibition ([5]; at 50.0 µM) | growth inhibition [6, 7] | growth inhibition [6, 8] | growth inhibition ([6]; at 50.0 µM) |
| --- | --- | --- | --- | --- | --- | --- | --- | --- | --- | --- | --- | --- | --- | --- | --- | --- | --- | --- |
| CCC(Cl)COP(=O)(OCC(Cl)CC)OC(c1ccc(Cl)c(Cl)c1)P(=O)(OCC(Cl)CC)OCC(Cl)CC (configuration not stated) | 8% | 23% | 55% | 14% | 11% | 91.2% (active) | -1% | 7% | 93% (active) | -10% | 1% | 76.2% (active) | -3% | 9% | 55.6% | 7% | 37% | 85.7% (active) |
| Cc1cccc[c]1[Sn]([Cl])([O][Sn]([Cl])([c]1ccccc1C)[c]1ccccc1C)[c]1ccccc1C | 61% | 97% (active) | 88.3% (active) | 46% | 98% (active) | 90.8% (active) | 40% | 98% (active) | 89% (active) | 20% | 96% (active) | 88.3% (active) | 42% | 98% (active) | 88.2% (active) | 85% (active) | 96% (active) | 89.5% (active) |
| C=C(CN(C)C)C(=O)c1ccc(OC2OC(COC(C)=O)C(OC(C)=O)C(OC(C)=O)C2OC(C)=O)cc1 (configuration not stated) | -1% | 2% | -5.65% | 0% | 5% | -18.4% | 3% | -43% | -8.8% | 7% | 2% | 10.4% | 15% | 4% | -3.75% | 5% | 2% | -18.9% |
| COc1ccc2c(c1)CCCN2S(=O)(=O)c1ccc(N)cc1 | -1% | 18% | 45.5% | -3% | 5% | 27.1% | -2% | 16% | 36.8% | 0% | 13% | -6.65% | 3% | 49% | 32.2% | -2% | 12% | 47% |
| Nc1cc(Cl)c2c(c1)Cc1ccccc1-2 | 3% | 96% (active) | 76.8% (active) | 2% | 95% (active) | 9.45% | 7% | 96% (active) | 84.8% (active) | -7% | 94% (active) | -22.4% | -6% | 94% (active) | 70.8% (active) | 0% | 94% (active) | 86.8% (active) |
| CC1OC(c2ccc3c(c2)OCO3)OC1C (configuration not stated) | 1% | 0% | -21.6% | -4% | -7% | 20.1% | -4% | -5% | 24.6% | 0% | -2% | 70.7% (active) | -8% | -23% | 25% | 2% | 0% | 64.7% |
| CCOc1c(N=Nc2ccc(OC)cc2)c(-c2ccccc2)nn1C(N)=S | 4% | 36% | 12.3% | -2% | 34% | 38% | 10% | 73% (active) | 25.8% | 6% | 9% | 3.1% | 3% | 71% (active) | 70.2% (active) | 0% | 27% | 23.9% |
| CC1=NN(c2ccccc2)C(=O)C1N=Nc1cc(Cl)cc(S(=O)(=O)O)c1O (configuration not stated) | 59% | 99% (active) | 66.3% | 66% | 99% (active) | 21.6% | 21% | 52% | 55.7% | 21% | 30% | 29.7% | 66% | 30% | 26.3% | 52% | 99% (active) | 42.5% |
| O=C(O)c1ccc([N+](=O)[O-])cc1.[Ag] | 99% (active) | 99% (active) | 98.8% (active) | 100% (active) | 99% (active) | 99.3% (active) | 99% (active) | 99% (active) | 99.5% (active) | 99% (active) | 99% (active) | 98.9% (active) | 99% (active) | 99% (active) | 99.2% (active) | 99% (active) | 99% (active) | 99.2% (active) |
| CC(=O)OCC1OC(N2CCc3cc([N+](=O)[O-])ccc32)C(OC(C)=O)C(OC(C)=O)C1OC(C)=O (configuration not stated) | 2% | -4% | -15.4% | -19% | 20% | -1.35% | 3% | 23% | -9.2% | 7% | -3% | 41.9% | 3% | 1% | -3.25% | 11% | 18% | -16.8% |
| O=C(N/N=C/c1cc(Br)ccc1O)c1ccccc1 | 59% | 61% | -23.9% | 32% | 53% | -18.9% | 64% | 82% (active) | 5.65% | 21% | 25% | -33.9% | 79% (active) | 89% (active) | -12.6% | 92% (active) | 90% (active) | -6.75% |
| COc1ccc(C2=NN(c3ccccc3)C[N+](c3ccc(OC)cc3)=N2)cc1 | 22% | 72% (active) | 96.5% (active) | -7% | 51% | 97.5% (active) | 9% | 48% | 97.7% (active) | 10% | 96% (active) | 96.4% (active) | -10% | 99% (active) | 97.7% (active) | 6% | 84% (active) | 96.8% (active) |
| N#C/C(=C/c1ccccc1B(O)O)C(=O)O | -151% | -5% | 71.4% (active) | -49% | -36% | 17% | -61% | -40% | 31.3% | -62% | -58% | 13.1% | -77% | -96% | -8.9% | -140% | -65% | 65.8% |
| COc1ccc2cc3c4cc(OC)c(OC)cc4ccn3c2c1 | 3% | 65% | 33.1% | -1% | 58% | 15.3% | 16% | 81% (active) | 62.4% | 5% | 71% (active) | 80% (active) | -1% | 84% (active) | 24.2% | 12% | 88% (active) | 91.5% (active) |
| O=C(C(=S)c1ccccc1)N(Cc1ccccc1)Cc1ccccc1 | -2% | 44% | 79.3% (active) | 1% | 25% | 88.9% (active) | 0% | 48% | 95.9% (active) | 0% | 27% | 59.4% | 4% | 41% | 93.8% (active) | 2% | 50% | 94.4% (active) |
| CC(=O)N1C/C(=C\c2ccccc2)C(=O)/C(=C/c2ccccc2)C1 | 60% | 87% (active) | 84.9% (active) | 47% | 92% (active) | 82.7% (active) | 46% | 98% (active) | 79.5% (active) | 35% | 88% (active) | 67.5% | 47% | 91% (active) | 87.8% (active) | 62% | 96% (active) | 78.9% (active) |
| Nc1nnc2nc(C(C(=O)c3ccccc3Cl)c3nc4nnc(N)n4[nH]c3=O)c(=O)[nH]n12 | -2% | -4% | 93.8% (active) | 1% | 0% | 99.8% (active) | -2% | -2% | 41.5% | -1% | -2% | 74.6% (active) | -1% | -7% | 99.5% (active) | 0% | -4% | 96.5% (active) |
| Nc1ccc2ccccc2c1N=Cc1ccccc1[N+](=O)[O-] | -3% | 72% (active) | 85.8% (active) | -10% | 90% (active) | 29.8% | 5% | 92% (active) | 96.8% (active) | -9% | 54% | -40.1% | 15% | 85% (active) | 30.2% | 11% | 91% (active) | 84.3% (active) |
| CCC[CH2][Sn]([CH2]CCC)([O]C(=O)c1cc(OC)c(OC)cc1OC)[O][Sn]([CH2]CCC)([CH2]CCC)[O]C(=O)c1cc(OC)c(OC)cc1OC | 94% (active) | 97% (active) | 88.5% (active) | 96% (active) | 98% (active) | 91% (active) | 96% (active) | 99% (active) | 91.5% (active) | 92% (active) | 98% (active) | 90.2% (active) | 97% (active) | 98% (active) | 90.5% (active) | 96% (active) | 97% (active) | 89% (active) |
